From PubChem BioAssay AID1159580 (chemical genetic matrix, 2015)
Where “and” joins values, the source holds several entries; their conditions need not be identical. Identical values can stand only once. About 2,000 (36%) of roughly 5,500 compounds were called active. Roughly 18% stayed inconclusive and do not appear here. Cut-off read from the data, not from the text of the source: active = normalized growth mostly below about 0.91 (no sharp cut-off); inconclusive = no clear call, values can overlap the other calls; inactive = mostly above about 0.92. Some of the results follow.

Experiment: chemical genetic growth profiling, strain panel (AID 1159580);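 note: tested at 20 µM; growth read once vehicle control cultures reached saturation at 30 °C; 1 = growth at the plate median or of vehicle wells; lower values mean less growth of the strain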
Conditions: S. cerevisiae deletion strains, growth OD

Measured: normalized growth

C[CH2][Hg][S]c1ccccc1C(=O)O
active: locus YAL013W, strain DEP1, active compounds read low 0.0571 | locus YAL021C, strain ccr4, active compounds read low 0.0644 | locus YAL026C, strain drs2, active compounds read low 0.0601 | locus YAL030W, strain snc1, active compounds read low 0.0549 | locus YBL061C, strain skt5, active compounds read low 0.0584 | locus YBR009C, strain hhf1, active compounds read low 0.0625 | locus YBR021W, strain FUR4, active compounds read low 0.0826 | locus YBR023C, strain chs3, active compounds read low 0.0607 | locus YBR171W, strain sec66, active compounds read low 0.0719 | locus YBR229C, strain ROT2, active compounds read low 0.0466 | locus YBR231C, strain swc5, active compounds read low 0.0602 | locus YBR279W, strain paf1, active compounds read low 0.0565 | locus YCL011C, strain gbp2, active compounds read low 0.0545 | locus YCL016C, strain dcc1, active compounds read low 0.0628 | locus YCL029C, strain bik1, active compounds read low 0.0644 | locus YCL061C, strain MRC1, active compounds read low 0.0624 | locus YCL069W, strain vba3, active compounds read low 0.0582 | locus YCR088W, strain abp1, active compounds read low 0.0571 | locus YDL005C, strain med2, active compounds read low 0.0718 | locus YDL035C, strain GPR1, active compounds read low 0.0506 | locus YDL040C, strain nat1, active compounds read low 0.0559 | locus YDL074C, strain BRE1, active compounds read low 0.0797 | locus YDL101C, strain DUN1, active compounds read low 0.0547 | locus YDL134C, strain PPH21, active compounds read low 0.0487 | locus YDL185W, strain tfp1, active compounds read low 0.056 | locus YDL192W, strain arf1, active compounds read low 0.0586 | locus YDR001C, strain nth1, active compounds read low 0.0548 | locus YDR069C, strain doa4, active compounds read low 0.0614 | locus YDR101C, strain arx1, active compounds read low 0.0572 | locus YDR137W, strain rgp1, active compounds read low 0.0826 | locus YDR150W, strain NUM1, active compounds read low 0.058 | locus YDR159W, strain sac3, active compounds read low 0.0891 | locus YDR162C, strain NBP2, active compounds read low 0.0541 | locus YDR195W, strain ref2 0.117 | locus YDR297W, strain sur2, active compounds read low 0.0559 | locus YDR318W, strain mcm21, active compounds read low 0.0596 | locus YDR334W, strain swr1, active compounds read low 0.06 | locus YDR335W, strain msn5, active compounds read low 0.0577 | locus YDR388W, active compounds read low 0.0549 | locus YDR392W, strain spt3, active compounds read low 0.0928 | locus YDR502C, strain sam2, active compounds read low 0.0576 | locus YEL003W, strain gim4, active compounds read low 0.0526 | locus YEL037C, strain rad23, active compounds read low 0.0545 | locus YEL061C, strain CIN8 (second series), active compounds read low 0.058 | locus YEL061C, strain CIN8, active compounds read low 0.0473 | locus YER015W, strain faa2, active compounds read low 0.0585 | locus YER016W, strain bim1, active compounds read low 0.059 | locus YER110C, active compounds read low 0.0716 | locus YER111C, strain swi4, active compounds read low 0.0734 | locus YER155C, strain BEM2 (second series), active compounds read low 0.0849 | locus YER155C, strain BEM2, active compounds read low 0.0624 | locus YER167W, strain BCK2, active compounds read low 0.0502 | locus YFR010W, strain ubp6, active compounds read low 0.0647 | locus YGL078C, strain dbp3, active compounds read low 0.0538 | locus YGL086W, strain mad1, active compounds read low 0.0535 | locus YGL167C, strain pmr1, active compounds read low 0.0714 | locus YGL173C, strain kem1, active compounds read low 0.0663 | locus YGL227W, strain vid30, active compounds read low 0.059 | locus YGL240W, strain doc1, active compounds read low 0.0734 | locus YGL248W, strain PDE1, active compounds read low 0.0448 | locus YGL253W, strain hxk2, active compounds read low 0.0514 | locus YGR078C, strain PAC10, active compounds read low 0.0492 | locus YGR135W, strain pre9, active compounds read low 0.0647 | locus YGR229C, strain SMI1, active compounds read low 0.0574 | locus YGR252W, strain gcn5, active compounds read low 0.152 | locus YHR013C, strain ard1, active compounds read low 0.106 | locus YHR027C, strain rpn1, active compounds read low 0.0612 | locus YHR030C, strain SLT2, active compounds read low 0.0498 and 0.113 | locus YHR079C, strain IRE1 (second series), active compounds read low 0.0541 | locus YHR079C, strain IRE1, active compounds read low 0.123 | locus YHR094C, strain hxt1, active compounds read low 0.0545 | locus YHR129C, strain ARP1, active compounds read low 0.0546 | locus YHR142W, strain chs7, active compounds read low 0.0696 | locus YHR200W, strain rpn10, active compounds read low 0.057 | locus YIL066C, strain RNR3, active compounds read low 0.0505 | locus YIL073C, strain SPO22, active compounds read low 0.103 | locus YIL125W, strain kgd1, active compounds read low 0.0543 | locus YIR030C, strain dcg1, active compounds read low 0.0568 | locus YJL092W, strain hpr5, active compounds read low 0.0555 | locus YJL095W, strain BCK1 (second series), active compounds read low 0.0563 | locus YJL095W, strain BCK1, active compounds read low 0.0505 and 0.109 | locus YJL115W, strain asf1, active compounds read low 0.0695 | locus YJL129C, strain trk1, active compounds read low 0.0829 | locus YJL134W, strain LCB3, active compounds read low 0.0483 | locus YJL154C, strain vps35, active compounds read low 0.0588 | locus YJL164C, strain tpk1, active compounds read low 0.0629 | locus YJL166W, strain qcr8, active compounds read low 0.0596 | locus YJL168C, strain set2, active compounds read low 0.0562 | locus YJL187C, strain SWE1 (second series), active compounds read low 0.0465 | locus YJL187C, strain SWE1, active compounds read low 0.0547 | locus YJR043C, strain POL32, active compounds read low 0.0607 | locus YJR066W, strain TOR1, active compounds read low -0.000335
